In the library only some 21% were active in any assay of this set; here they are far more common.
Cycloheximide cs – affects cycloheximide protein synthesis inhibition readout, counter-screen. hit rate 12% among 300,000. cell reporter, cycloheximide protein synthesis inhibition counterscreen. AID 2314. max response, %; in the data active means max response mostly above about 13%, no sharp cut-off; inactive means mostly below about 14%; further: read at 38.3 µM for the half of the compounds with a filed dose
Pf growth 96h – inhibits malaria parasite growth, 96 h | P. falciparum luciferase reporter growth, 96 h | Potency, µM (top dose mostly 28.7 µM), actives largely listed as inhibitors | hit rate 6.9% among 320,000
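Two-generation exposure (96 h) targets delayed-death phenotype. Reporter parasites carrying integrated firefly luciferase, in red cells at 2% hematocrit and 0.05% parasitemia final, kept at 37 C, 5% CO2; luminescence loss indicates inhibition.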
Pf growth 48h – P. falciparum growth inhibition at 48 hours (one generation); P. falciparum luciferase growth in erythrocytes, 48 h; Potency, µM (highest dose often 28.7 µM), hits mostly inhibitors; hit rate 5.9% among 310,000; AID 504832
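Firefly luciferase activity from engineered P. falciparum reports growth; inhibitors lower the luminescent signal. Cultures contained 2% hematocrit erythrocytes at 0.1% final parasitemia.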
NS1 inh – blocks influenza NS1 protein function; Potency, µM (series often up to 46.1 µM); hit rate 0.4% among 270,000; AID 2326; calls by dose curve; further: actives are rising curves; nearly all actives have a fitted effect of over 50% in size
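Compounds were scored for reversing the slow growth caused by influenza A NS1 in S. cerevisiae, measured by optical density at 600 nm. Assay medium contained 2% galactose at pH 6.0; NS1-free yeast of the same strain were the positive control.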
Shiga inhibitor – Shiga toxin inhibition | Vero cells, Shiga toxin protein synthesis inhibition reporter | inhibition, % at 38.7 µM | hit rate 9.2% among 290,000; in the data active means inhibition mostly above about 28%, no sharp cut-off; inactive means mostly below about 43%
Numbers stand for hits; i = inactive; ? = inconclusive; nt = no result shown; + = active, no number; [ ] = dose if it differs, or a comment. Unless noted, the call rests on the fitted dose curve; in most records, active means well fitted inhibition curve with a large enough effect; inconclusive means small, poorly fitted or top-dose-only effect, or another doubt; inactive means no such curve, though single readings can be large or run the other way.

SMILES	Cycloheximide cs	Pf growth 96h	Pf growth 48h	NS1 inh	Shiga inhibitor
CCc1ccccc1NC(=S)N(CCN1CCOCC1)Cc1ccccc1F	i	10µM	i	i	i
COc1ccccc1-n1c(=S)sc2c(=O)n(Cc3ccco3)c(SC)nc21	i	?	?	i	i
C[C@@H](C(=O)Nc1ccc2c(c1)OCO2)n1c(=O)[nH]c2ccccc2c1=O	i	?	i	i	29.3
COc1ccccc1Cc1nnc(NC(=O)C2CCN(C(=O)c3ccco3)CC2)s1	i	i	?	i	i
CCN(CC)CCNC(=S)Nc1ccc2nc(N3CCN(CC)CC3)cc(C)c2c1	i	i	12µM	i	i
COc1ccc(CCNC(=O)C23CN(Cc4ccccc4)CC2C(c2cccc([N+](=O)[O-])c2)=NO3)cc1 (stereo unspecified)	i	?	?	i	i
O=C(Nc1ccnn1C1CCN(C/C=C/c2ccccc2)CC1)C1CCCC1	i	?	13µM	i	i
COc1ccc2nc(SCC(=O)Nc3nonc3C)[nH]c2c1	i	i	i	i	i
Cc1cccc(C)c1OCC(=O)Nc1ccc2c(c1)OCCO2	i	12µM	i	i	82
Cc1ccc2c(C)c(C(=O)NCc3ccc(S(N)(=O)=O)cc3)oc2c1C	i	i	i	i	i
O=C(O)C1(O)C[C@H](O)C(O)[C@@H](O)C1 (stereo partly specified)	nt	i	i	nt	nt
O=S(=O)(Nc1cc(S(=O)(=O)N2CCOCC2)ccc1N1CCOCC1)c1ccc2c(c1)OCCO2	16.2	i[5.75 µM]	?	nt	i
O=C(Nc1ccccc1)/C(=C\c1ccc(F)cc1)NC(=O)c1ccco1	i	i	i	i	i
Cc1ccc(S(=O)(=O)NCC(=O)OCc2nnc(-c3ccccc3)o2)cc1C	20	nt	i	i	i
Cc1ccccc1OCC(=O)NCCCNC(=O)c1ccccn1	i	i	i	i	i
CSc1ccc(CN2CCCC(N3CCN(c4ccccc4)CC3)C2)cc1 (stereo unspecified)	i	9.3µM	?	i	i
CCOc1ccc(S(=O)(=O)NCCC(=O)N2CC=C(c3ccccc3)CC2)cc1	nt	?	9.3µM	nt	nt
Nc1nc(Cl)nc2c1ncn2[C@@H]1O[C@H](CO)[C@@H](O)[C@H]1O	i	6.6µM	?	i	i
CCO[P@]1(=O)OC[C@@H]2O[C@H](n3cnc4c(N)ncnc43)[C@H](O)[C@@H]2O1	nt	nt	nt	i	nt
N#Cc1ccc(NCC(=O)Nc2ccc(S(=O)(=O)N3CCCCC3)cc2)cc1	nt	?	9.3µM	nt	nt
CC1(C)CN(c2ccsc2C(=O)O)C1=O	i	i	i	i	i
COc1ccc(NC(=O)c2cc3ccccc3cc2OC)cc1OC	14.9	?	i	i	i
CC(C)OC(=O)CC(=O)CSc1nc2c(cc1C#N)CCCCC2	52	i	i	i	72
O=C(Nc1nnc(-c2ccccc2)o1)NC1CCCCC1	i	3.7µM	11.7µM	i	i
COc1ccc(-c2csc(NC(=O)Cc3ccccc3F)n2)cc1OC	i	?	i	i	i
SMILES	Cycloheximide cs	Pf growth 96h	Pf growth 48h	NS1 inh	Shiga inhibitor
N#CC(Sc1ccccn1)c1ccc(Cl)cc1 (stereo unspecified)	i	?	i	i	i
CN1CCN(c2nc(-c3ccccc3)ncc2S(=O)(=O)c2ccccc2)CC1	i	?	?	i	i
Cc1ccc(NC(=O)C2=C(O)c3sccc3N(C)S2(=O)=O)cc1	23	i	i	i	i
S=C(NCc1cccs1)Nc1ccccc1Cl	24	i	i	?	44
Cc1ccc(NC(=O)/C(Cl)=C\c2ccccc2)cc1	i	i	i	i	i
CCCc1nc2oc3c(NCC4CCCO4)ncnc3c2c2c1COC(C)(C)C2 (stereo unspecified)	i	i[5.75 µM]	i	i	i
O=C(Nc1ccc(Br)c(C(F)(F)F)c1)c1ccc(C(F)(F)F)cc1	36	?	?	i	78
CC(C)(C)OC(=O)N1CCC(c2c(C(=O)NC3CC3)cnn2-c2ccccc2)CC1	i	i	11.7µM	i	i
Cc1n[nH]c(C)c1S(=O)(=O)N(CC(=O)Nc1ccc2c(c1)OCCO2)c1ccc(C(C)C)cc1	26	?	nt	i	i
CCOc1ccc(NC(=O)C2CCCN(c3c(CC)c(C)nc4ncnn34)C2)cc1 (stereo unspecified)	i	i	?	i	i
CC(C)CNc1nc(SCC(=O)Nc2ccccc2)nc(N2CCOCC2)n1	i	i	?	i	i
COc1ccccc1-n1c(=O)c2c3c(sc2n2c(=S)[nH]nc12)CCC3	i	i	i	i	i
O=C(c1[nH]ncc1-c1cccc(Br)c1)C1CO1 (stereo unspecified)	+	?	15µM	i	i
O=C(Nc1ccc2c(c1)OCO2)c1ccc(Cl)nc1	i	i	nt	i	i
O=C(Nc1cccc(Br)c1)c1ccc(OC2CSC2)cc1	43	?	i	nt	147
O=C(Nc1ccc(-c2nc3ccccc3[nH]2)cc1)c1c(F)c(F)c(F)c(F)c1F	i	?	i	i	i
C[C@H](N)C(=O)N[C@@H](C)P(=O)(O)O	nt	i	i	nt	nt
O=C(Nc1ccc(NC(=O)C2CC2)nc1)c1cccnc1	i	i	i	i	i
CCOC(=O)N1CCc2c(sc(NC(=O)c3ccc(Cl)s3)c2C(N)=O)C1	i	13µM	?	i	i
CCC(=O)Nc1cccc(NC(=S)NC(=O)c2cc3ccccc3o2)c1	35	i	i	nt	72
CCCCc1nnc(NC(=O)c2cccc(S(=O)(=O)N3CCN(C)CC3)c2)s1	i	i	i	i	i
Cc1nc(NC(=O)c2cncc(Br)c2)ccc1Br	i	?	i	i	nt
CC1=Nn2c(nc3sc4c(c3c2=O)CCCC4)SC1	24	i	i	i	i
Cc1noc(C)c1S(=O)(=O)N(CC(=O)Nc1ccc2c(c1)OCO2)c1ccc(C(C)C)cc1	i	?	nt	i	i
O=C(/C=C/c1ccc(O)cc1)OC[C@H]1O[C@@H](Oc2c(-c3ccc(O)cc3)oc3cc(O)cc(O)c3c2=O)[C@H](O)[C@@H](O)[C@@H]1O	i	nt	nt	nt	i
SMILES	Cycloheximide cs	Pf growth 96h	Pf growth 48h	NS1 inh	Shiga inhibitor
CC(=O)Nc1ccc(S(=O)(=O)Nc2nc3c(s2)CCCC3)cc1	18	i	i	i	58
Cc1cc(C(=O)Nc2sc(C)c(-c3ccc(F)cc3)c2C(N)=O)no1	61.6	i	i	i	83.6
CCOc1ccc2oc(C(=O)NC3CCN(Cc4ccccc4)CC3)c(C)c2c1	i	?	i	nt	i
CCOC(=O)C(=CNc1ccc(C#N)cc1)C(=O)OCC	i	i	i	i	i
COC(=O)c1c(O)cc(C(C)(C)C)n(-c2ccc(F)cc2)c1=O	i	i	i	i	i
Cc1csc(NC(=O)[C@@H]2CCCN2C(=O)c2cccs2)n1	i	i	?	nt	i
COC(=O)c1cc(NC(=O)Nc2ccccc2)ccc1Cl	41	?	i	i	92
CCOC(=O)c1sc(=NC(=O)c2cccc(C)c2)n(C)c1C	24	i	i	nt	123
COc1ccc(N=Cc2ccc(-c3ccccc3)o2)cc1	16	12µM	i	i	i
COCCNC(=O)c1n[nH]c2ccccc12	30.7	i	i	nt	i
CCN(CC)CCNc1ncnc2c1sc1nc(N3CCOCC3)c3c(c12)CCCC3	i	?	9.3µM	i	i

High-throughput results deposited in PubChem by National Center for Advancing Translational Sciences (NCATS).
